From PubChem BioAssay (NCATS)
Inconclusive results are not listed. The call rests on the fitted dose curve; in most records, active means well fitted curve in either direction with a large enough effect (not every such curve was filed as active); inconclusive means small, poorly fitted or top-dose-only effect, or another doubt; inactive means flat fitted curve, though single readings scatter.

experiment: AP1 Signaling Pathway (AID 357); conditions: ME-180 (cervical carcinoma) AP-1-bla reporter, EGF-induced, beta-lactamase ratio, 5 h; at 7.69 µM (top of the series) unless noted
How it was run: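 AP-1-bla ME-180 cells, Opti-MEM + 0.5% dialyzed FBS, plated overnight 37 °C. Cpd titration + EC50 EGF, 5 h 37 °C. CCF4 2.5 h RT; ex 405, em 460/530 ratio → %activity, AC50.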
On the % scale 0 is the no-effect control and ±100 the full control effect.

Activity change, negative = inhibition, inactive:
Cc1noc(C)c1-c1nc(N2CCOCC2)c2ccccc2n1 -9.5%
Cc1noc(C)c1C(=O)N1CCC2(CCCN(C(=O)Nc3ccccc3)C2)CC1 -21%
CNc1nc(-c2ccccc2C(F)(F)F)nc2ccccc12 -1.48%
O=C(Nc1cccc(F)c1)N1CC2(CCN(C(=O)c3cccc(F)c3)CC2)C1 -21.6%
O=C(c1ccncc1)N1CCC2(CCN(Cc3ccccc3)CC2)CC1 3.68%
Cc1cnc(CNc2ncnc3ccc(-c4ccccc4CN(C)C)cc23)cn1 16.4%
CC(=O)N1CCC[C@@]2(CCN(C(=O)Nc3cccc(C#N)c3)C2)C1 -7.34%
COCC(=O)N1CCC2(CCN(Cc3ccc(C#N)cc3)CC2)CC1 -9.28%
Cn1cccc1C(=O)N1CCC2(CCCN(Cc3ccncc3)C2)CC1 -7.26%
CC(=O)N1CCC[C@@]2(CCN(Cc3nccs3)C2)C1 1.66%
CS(=O)(=O)Nc1cccc(-c2nc(NCCN3CCOCC3)c3ccccc3n2)c1 -21.3%
Cc1nc2cnc(N3CCNCC3)nc2n(CCC#N)c1=O -1.38%
CNc1ncnc2ccc(-c3cccc(NS(C)(=O)=O)c3)cc12 -20.9%
N#Cc1cccc(NC(=O)N2CC[C@@]3(CCCN(C(=O)c4ccco4)C3)C2)c1 -2.67%
CC(=O)NCCNc1nc(-c2ccc(N(C)C)cc2)nc2ccccc12 7.41%
FC(F)(F)c1ccccc1-c1nccc(NCc2ccccc2)n1 -1.94%
